Assay results published in PubChem BioAssay AID2508 (National Center for Advancing Translational Sciences (NCATS), 2010).
Results filed as inconclusive are left out. Active and inactive are the calls of the source. Calls follow the shape of the dose curve; as a rule, active = well fitted inhibition curve with a large enough effect; inconclusive = small, poorly fitted or top-dose-only effect, or effect the other way; inactive = no such curve, though single readings can be large or run the other way.

assay: Confirmatory Assay for General miRNAs Modulators and/or Inhibitors/Activators of miR-21; details: HeLa miR-21 FLuc reporter, luminescence, 48 h; series mostly up to 38.3 µM; activity change, negative = inhibition: at the top concentration
Source text: MLSCN Grant: 1 R21 NS059478-01 Assay Provider: Qihong Huang, The Wistar Institute NCGC Assay Overview: MicroRNAs (miRNAs) are endogenously encoded small (~20-25 nucleotides), nonprotein-coding RNAs that are involved in post-transcriptional repression of target messenger RNAs (mRNAs) (Le and Hannon, 2004). Estimated to be involved in the regulation of 30% of all protein-coding mRNAs (Filipowicz et al., 2008), miRNAs play a significant role in many biological processes including cellular differentiation and tissue development (Ghildiyal and Zamore, 2009).
NCGC Assay Protocol Summary: Reagents: HeLa cells stably expressing firefly luciferase (FLuc) under the control of a CMV promoter (upstream) and a miR-21 binding sequence directly downstream of the gene. These cells endogenously express miR-21. Control compounds used were compound C3 (provided by collaborator), N6-phenyladenosine (MP Biomedicals, 0215379625), and DMSO. Assay Summary: 6uL of HeLa miR-21-FLuc cells in assay buffer (DMEM, Invitrogen #21063-029; 10% FBS, HyClone #SH30071.03) were dispensed at 2000cells/well (3.3 x 10^5 cells/mL) into Greiner solid-white TC-treated 1536-well plates using a Multidrop Combi (Thermo Fisher Scientific). Plates were incubated for one hour at 37 degree Celsius, 95% humidity, 5% CO2. These assay plates were then treated with 23nL of compound or DMSO using a Kalypsys pin tool, which allows for delivery of a 24-point titration of each compound to the assay plate, with a final compound concentration ranging from approximately 40uM to 5pM. Assay plates were then incubated for 48 hours. After incubation, plates were allowed to come to RT for one hour prior to delivery of 3uL of 3X luciferase detection reagent. After a 15 minute incubation to allow for cell lysis, luciferase activity was measured using a ViewLux CCD imager (PerkinElmer), with an average exposure time of 2-12 seconds. Keywords: NIH Roadmap, MLPCN, MLSMR, qHTS, miR-21, microRNA, firefly luciferase, FLuc.

Potency, active:
Cc1cccc(-c2nnc(SCC(=O)Nc3ccc(C)c(C)c3)o2)c1 3.18 µM
COc1ccc(OCC(=O)Nc2ccc(-c3nc4cc(C)c(C)cc4o3)cc2)cc1 0.4 µM
Cc1c(-c2nnc(SCC(=O)Nc3ccccc3F)o2)nnn1-c1ccc(F)cc1 3.56 µM
COc1ccc(NC(=O)CSc2nnc(-c3cccs3)o2)cc1 10 µM
CCc1ccc(-n2nnc(-c3nc(-c4cccs4)no3)c2N)cc1 3.18 µM
NC(=O)c1ccccc1NC(=O)c1ccc(-c2ccc(Br)cc2)o1 2.83 µM
COc1cccc(NC(=O)CSc2nnc(-c3cccs3)o2)c1 6.34 µM
Cc1ccccc1Nc1nc(N)nc(CN(C)c2ccccc2)n1 11.3 µM
COc1ccc(NC(=O)c2ncn(-c3ccccc3)n2)cc1Cl 12.6 µM
COCC(=O)Nc1c(C(=O)Nc2ccc3c(c2)OCCO3)oc2ccccc12 0.449 µM
CCc1ccc2oc(C(=O)Nc3nonc3CC)c(C)c2c1 7.11 µM
COc1ccc(CNc2nc(-c3ccco3)nn2C(=O)CC(C)C)cc1 11.3 µM
CCc1nonc1NC(=O)c1oc2ccccc2c1C 7.98 µM
O=C(COc1ccccc1F)Nc1ccc(-c2nc3ccccc3s2)cc1 1.26 µM
CCc1cccc(-n2nnc(-c3nsc(NC(=O)c4cccs4)n3)c2C)c1 10 µM
COc1cc(-c2nc3cnccn3c2Nc2ccc(C(C)C)cc2)ccc1O 2.83 µM
COc1ccc(NC(=O)CSc2nc(SC)ns2)c(OC)c1 4 µM
O=C(CSc1nnc(-c2ccccn2)o1)Nc1cccc(Cl)c1 2.52 µM
COc1ccc(-c2nc(SCc3ccccc3)n(S(C)(=O)=O)n2)cc1 10 µM
COc1ccc(-c2csc(NC(=O)COC(=O)c3ccc(Br)o3)n2)cc1 2.83 µM
COc1ccc(NCc2cccn2-c2nnc(N3CCC(C)CC3)s2)c(OC)c1 3.56 µM
Cc1cc(C)cc(NC(=O)CSc2nnc(-c3ccccc3C)o2)c1 5.65 µM
Cc1ccc(Nc2ncnc(N)n2)cc1C 11.3 µM
Cc1c(-c2nc(-c3ccc(C(F)(F)F)cc3)no2)n(C)oc1=O 0.318 µM
N#Cc1cc2cc3c(cc2nc1SCC(=O)N1CCOCC1)OCO3 1.13 µM
Nc1c(-c2nc(-c3ccccc3Cl)no2)nnn1-c1ccccc1F 0.798 µM
COc1ccc(OCC(=O)Nc2cc(-c3nc4ccccc4s3)ccc2C)cc1 4 µM
O=C(CSc1nnc(-c2ccc(O)cc2)o1)Nc1ccccc1Br 1.79 µM
CSc1nsc(SCC(=O)Nc2ccc(F)cc2F)n1 7.98 µM
CC(C)COc1ccc(C(=O)Nc2cc(-c3ccccc3)no2)cc1 3.56 µM
Cc1cccc(-n2nnc(-c3nc(-c4cccs4)no3)c2N)c1 0.634 µM

Activity change, negative = inhibition, inactive:
Nc1c(C(=O)Nc2ccccc2Br)sc2nc(-c3cccs3)ccc12 -42.2%
Cc1cccc(OCc2nnc(SCC(=O)Nc3ccc(N4CCOCC4)cc3)o2)c1 -7.71%
COc1ccc(CNc2n[nH]c(-c3ccco3)n2)cc1OC -2.25%
COc1ccccc1NC(=O)C/C(C)=N/NC(=O)c1ccccn1 -5.3%
O=C(CSc1nnc(-c2ccncc2)o1)Nc1nncs1 -6.3%
COc1ccccc1NC(=O)c1sc2nc3c(cc2c1N)CN(Cc1ccccc1)CC3 -1.25%
Cc1cc(C)cc(NC(=O)CSc2nnc(CNC(=O)c3ccco3)o2)c1 1.68%
CCC(=O)n1nc(-c2cccnc2)nc1NCc1ccc(F)cc1 -17%
Cc1ccc(NC(=O)Cn2nnc(-c3nc(-c4ccc(Cl)cc4)no3)c2N)cc1C -16.5%
